# According to PubChem BioAssay AID652062 (Broad Institute, 2013):
# Out of some 1,400 compounds screened, about 1,100 (79%) were called active.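 How the source made its calls: active means fitted half-maximal concentration of a falling signal no higher than twice the top valid dose in every test run; inconclusive means runs disagree, or flat partial inhibition, or poor fit; inactive means every run inactive: flat, wrong direction, or potency beyond limit.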 The set was probably picked from earlier hits. Only a sample is shown. Entries with a potency or affinity are not part of this list.
# Assay: HIV-1 AD8 envelope cell-cell fusion blockers – cherry-pick, dose response (AID 652062)
# Details: HeLa-AD8 Env / CEM-CCR5 cell fusion, luciferase; at 35 µM (top of the series) unless noted
row,Compound,"activity change, negative = inhibition"
1,CC(C)NC(=O)N(C)C[C@@H]1Oc2ccc(NC(=O)C3CC3)cc2CC(=O)N([C@H](C)CO)C[C@H]1C,-3.87%
2,CC(C)NC(=O)N(C)C[C@@H]1Oc2ccc(NC(=O)C3CC3)cc2CC(=O)N([C@@H](C)CO)C[C@@H]1C,-3.66%
3,Nc1ncn([C@H]2C[C@H](O)[C@@H](CO)O2)c(=O)n1,8.34%
4,C[C@@H]1CN([C@@H](C)CO)S(=O)(=O)c2ccc(-c3ccccc3)cc2O[C@H]1CN(C)S(C)(=O)=O,54.4%
5,Nc1nc2c(ncn2[C@@H]2O[C@H](C(=O)NCC(c3ccccc3)c3ccccc3)[C@@H](O)[C@H]2O)c(=O)[nH]1,19.5%
6,C[C@@H]1CN([C@H](C)CO)C(=O)c2cccc(NS(=O)(=O)c3cn(C)cn3)c2O[C@H]1CN(C)C(=O)Nc1ccc(F)cc1,0.184%
7,O=C(CC1C(=O)NCCN1Cc1cccc(F)c1)NC1CCCCC1 (stereo unspecified),73.6%
8,CCN(CCn1cccn1)C(=O)CC1C(=O)NCCN1CCc1ccccc1 (stereo unspecified),27.6%
9,CCCCNC(=O)C[C@H]1C[C@@]2(C(=O)OC)C(=C[C@H](C(C)(C)C)O[C@@H]2C)N(Cc2ccc3c(c2)OCO3)C1=O,26.7%
10,Cc1ccc2c(c1)c1c3n2CCN(CC(N)=O)C3CCC1 (stereo unspecified),38.7%
11,Cc1ccc(Cn2ncc3c(N4CCN(c5ccc(C)cc5)CC4)ncnc32)cc1,-19.9%
12,Cc1ccc(-n2ncc3c(N4CCN(c5ccccc5)CC4)ncnc32)c(C)c1,-35.1%
13,COc1ccc(NS(=O)(=O)c2cccc(C(=O)NNC(=O)CNC(=O)c3ccc(C)cc3)c2)cc1,3.44%
14,CCOC(=O)[C@]12CCC=C1N(Cc1ccc3c(c1)OCO3)C(=O)[C@H](CC(=O)NCC13CC4CC(CC(C4)C1)C3)C2,17.3% [at 16 µM]
15,COC(=O)[C@]12CCCCC=C1N(Cc1ccco1)C(=O)[C@H](CC(=O)NCCc1ccccc1OC)C2,99.6%
16,C[C@@H]1CN([C@H](C)CO)C(=O)c2cc(NC(=O)Nc3ccccc3)ccc2O[C@@H]1CN(C)S(=O)(=O)c1ccccc1,138%
17,CCOC(=O)[C@@H]1[C@H]2COc3cc(OC)ccc3[C@H]2N2C(=O)N(c3cccc(F)c3)C(=O)[C@@]12C,236%
18,C[C@H]1CN([C@@H](C)CO)C(=O)c2cccc(NC(=O)Nc3ccc(C(F)(F)F)cc3)c2O[C@H]1CN(C)S(=O)(=O)c1ccccc1,-14.4%
19,CCN(CC)S(=O)(=O)c1ccc(NC(=O)Nc2cccc(C(F)(F)F)c2)cc1,-121%
20,CCc1nnc(NC(=O)[C@@H](NC(=O)c2cccc(S(=O)(=O)N(CC)CC)c2)C(C)C)s1,52.6%
21,O=C(NCc1ccco1)c1ccc(Cn2c(=O)c3ccccc3n(Cc3cccc(F)c3)c2=O)cc1,15.9%

row,Compound,"activity change, negative = inhibition"
1,CCCCCn1c(C(C)NC(=O)CCC)nc2ccccc21 (stereo unspecified),-19.3%
2,COc1cc2c(c(OC)c1OC)[C@@]1(c3ccccc3)CCCC[C@H]1[C@@H]2NC(=O)C(F)(F)F,-28.2%
3,Cc1ccc(NS(=O)(=O)c2cc(C(=O)N(C)C3CCN(C)CC3)ccc2Cl)cc1Cl,81.1%
4,CCN(c1nc(N)c(C(=O)N=C(N)N)nc1Cl)C(C)C,-8.55%
5,Cc1[nH]c2ccccc2c1/C=N\NC(=O)c1ccccc1Cl,8.5%
6,CN1CCc2ccccc2Cc2[nH]c3ccccc3c2CC1,-17.8%
7,CC(C)OCCCn1c(=S)[nH]c2ccc(N3CCOCC3)cc2c1=O,-27.3%
8,O=C(NCc1ccccc1)[C@@H]1CCCN1C(=O)[C@@H]1CCCN1C(=O)c1cccc2ccccc12,-3.32%
9,Cc1cc(C(=O)N2CCC(C(=O)O)CC2)c(C(F)(F)F)o1,-10.2%
10,C[C@@H]1CN([C@@H](C)CO)C(=O)c2cc(NC(=O)c3ccncc3)ccc2O[C@H]1CN(C)Cc1ccncc1,56.3%
11,COc1ccc(CN(C)C[C@@H]2Oc3ccc(NC(=O)Nc4ccc(OC)cc4)cc3C(=O)N([C@H](C)CO)C[C@@H]2C)cc1,64%
12,C[C@@H]1CN([C@@H](C)CO)C(=O)c2cc(NC(=O)c3ccccc3)ccc2O[C@@H](C)CCCCO[C@H]1CN(C)Cc1ccc(C(=O)O)cc1,52.2%
13,C[C@@H]1CN([C@@H](C)CO)C(=O)c2cc(NC(=O)c3ccncc3)ccc2O[C@@H]1CN(C)Cc1ccncc1,34.4%
14,O=c1[nH]c(=O)n([C@H]2C[C@H](O)[C@@H](CO)O2)cc1F,-10.2%
15,Cc1cc(C)nc(/N=C(\N)Nc2ccc(CC(=O)OC(C)C)cc2)n1,39.8%
16,C[C@@]12C(=O)N(Cc3ccc(F)cc3)CC(=O)N1[C@H]1c3cc(Cl)ccc3OC[C@@H]1[C@@H]2c1ccccc1,19.5%
17,CN(C[C@H](Cc1ccccc1)N(C[C@H](c1ccccc1)N(CCc1ccccc1)N=O)N=O)N=O,-5.55%
18,Cc1ccc(S(=O)(=O)Nc2ccc3c(c2)C(=O)N([C@H](C)CO)C[C@@H](C)[C@H](CN(C)S(=O)(=O)c2ccc(F)cc2)O3)cc1,-22.9% [at 16 µM]
19,Cc1ccc(S(=O)(=O)Nc2ccc3c(c2)CC(=O)N([C@@H](C)CO)C[C@H](C)[C@@H](CN(C)Cc2ccc(-c4ccccc4)cc2)O3)cc1,215% [at 18 µM]
20,C[C@@H]1CN([C@@H](C)CO)C(=O)c2cc(NS(=O)(=O)c3ccccc3)ccc2O[C@H]1CN(C)Cc1ccc(Oc2ccccc2)cc1,132%
21,O=C(C1CCCCC1)N1CCCC(c2nc3c(nnn3Cc3ccccc3)c(=O)[nH]2)C1 (stereo unspecified),-8.09% [at 16 µM]

row,Compound,"activity change, negative = inhibition"
1,C[C@H](CO)N1C[C@H](C)[C@@H](CN(C)S(=O)(=O)c2ccc(F)cc2)Oc2ccc(NS(=O)(=O)c3cn(C)cn3)cc2CC1=O,35.3%
2,Cc1ccc(S(=O)(=O)N(C)C[C@@H]2Oc3ccc(NS(=O)(=O)c4c(C)noc4C)cc3CC(=O)N([C@H](C)CO)C[C@@H]2C)cc1,-10.8%
3,C[C@H](CO)N1C[C@H](C)[C@H](CN(C)S(=O)(=O)c2ccccc2)Oc2ccc(NS(=O)(=O)c3ccc(F)cc3)cc2CC1=O,10.2%
4,CCNc1ncnc2c1cnn2C1CCCO1 (stereo unspecified),-11.7%
5,C[C@@H]1CN([C@@H](C)CO)C(=O)Cc2cc(NC(=O)NC3CCCCC3)ccc2O[C@@H]1CN(C)S(=O)(=O)c1ccc(Cl)cc1,-18.9%
6,CCS(=O)(=O)N[C@H]1CC[C@@H](CC(=O)NCc2ccc(Cl)cc2)O[C@@H]1CO,46.4%
7,COc1cccc(CNC(=O)C[C@@H]2C=C[C@H](NC(=O)C3CCC3)[C@H](CO)O2)c1,64%
8,O=C(Nc1cccc(F)c1)N[C@H]1CC[C@@H](CCNS(=O)(=O)c2cccc(Cl)c2)O[C@H]1CO,15.8%
9,CNC[C@@H]1Oc2c(N)cccc2C(=O)N([C@@H](C)CO)C[C@@H]1C,-6.55%
10,C[C@H]1CN([C@@H](C)CO)C(=O)c2cccc(NC(=O)C3CCCCC3)c2O[C@H]1CN(C)S(C)(=O)=O,43.4%
11,C[C@H](CO)N1C[C@H](C)[C@H](CN(C)C(=O)Nc2ccccc2)Oc2c(NS(=O)(=O)c3ccc(F)cc3)cccc2C1=O,63.4% [at 8 µM]
12,C[C@@H]1CN([C@H](C)CO)C(=O)c2cccc(NS(=O)(=O)c3ccc(Cl)cc3)c2O[C@H]1CN(C)CC1CCCCC1,87% [at 8 µM]
13,C[C@@H]1CN([C@H](C)CO)C(=O)c2cccc(NC(=O)c3cnccn3)c2O[C@H]1CN(C)Cc1ccccc1,8.76%
14,COc1ccccc1N/C(N)=N/c1nc(CSc2ccc(C)cc2)cc(=O)[nH]1,-51.5%
15,CCOC(=O)C1=C(C)N=C2c3ccccc3C(=O)C2C1c1ccc(Cl)cc1 (stereo unspecified),-84.7%
16,CCOC(=O)c1ccc(NC2c3ncccc3C(=O)N2Cc2ccc(F)cc2)cc1 (stereo unspecified),-27%
17,CC(CCc1ccco1)NC(=O)CCc1nnc2ccc(NCc3ccccc3Cl)nn12 (stereo unspecified),87.2%
18,COc1cccc(S(=O)(=O)N[C@H]2CC[C@@H](CCN)O[C@@H]2CO)c1,11.2%
19,COc1cccc(S(=O)(=O)N[C@@H]2CC[C@H](CCN)O[C@H]2CO)c1,3.96%
20,O=C(Nc1cc2c3c(c1)CC(=O)N3CCC2)c1ccc(Cl)cc1,197% [at 16 µM]
21,COc1ccccc1CNC(=O)C[C@H]1C[C@@H]2c3cc(NC(=O)c4cccnc4)ccc3O[C@@H]2[C@@H](CO)O1,64.7%

row,Compound,"activity change, negative = inhibition"
1,CCCNC(=O)C[C@@H]1C[C@H]2c3cc(NC(=O)c4cccnc4)ccc3O[C@H]2[C@H](CO)O1,6.61%
2,CCN(CC)C(=O)c1ncn2c1C(=O)NC[C@@H]2C,-31.4%
3,CC1CCN(C(=O)c2ncn3c2C(=O)NC[C@@H]3C)CC1,15.1%
4,CCCC#Cc1ccc2c(c1)O[C@@H](CN(C)C(=O)C1CCCCC1)[C@H](C)CN([C@H](C)CO)S2(=O)=O,90.1% [at 16 µM]
5,C[C@@H]1CN([C@H](C)CO)S(=O)(=O)c2ccc(C#Cc3cccc(F)c3)cc2O[C@@H]1CN(C)C(=O)CN1CCOCC1,80.2%
6,CC(C)C#Cc1ccc2c(c1)O[C@@H](CN(C)C(=O)C1CCCCC1)[C@H](C)CN([C@H](C)CO)S2(=O)=O,41.8% [at 16 µM]
7,C[C@@H]1CN([C@@H](C)CO)S(=O)(=O)c2ccc(-c3ccc(F)cc3)cc2O[C@H]1CN(C)C(=O)C1CCCCC1,-27.8%
8,CCC(=O)N(C)C[C@H]1Oc2cc(/C=C/c3ccccc3)ccc2S(=O)(=O)N([C@@H](C)CO)C[C@H]1C,-29.3%
9,Cc1ccc(-c2ccc3c(c2)O[C@@H](CN(C)C(=O)C2CCCCC2)[C@H](C)CN([C@H](C)CO)S3(=O)=O)cc1,53.1% [at 16 µM]
10,Cc1ccc(C(=O)NCc2ccccn2)cc1S(=O)(=O)N1CCCCC1,24.4%
11,Cc1ccc(S(=O)(=O)N(C)C[C@H]2Oc3ccc(NC(=O)Nc4cccc5ccccc45)cc3C(=O)N([C@H](C)CO)C[C@@H]2C)cc1,64%
12,CO[C@H]1CN(C)C(=O)c2ccc(NC(=O)C3CC3)cc2OC[C@@H](C)N(C(C)=O)C[C@@H]1C,20%
13,CCCC(=O)Nc1ccc2c(c1)OC[C@@H](C)N(C(=O)CN(C)C)C[C@H](C)[C@@H](OC)CN(C)C2=O,-23.4%
14,CCC(=O)Nc1ccc2c(c1)C(=O)N(C)C[C@@H](OC)[C@H](C)CN(C(=O)CC)[C@@H](C)CO2,44.7%
15,CO[C@H]1CN(C)C(=O)c2cc(NS(=O)(=O)c3ccc(Cl)cc3)ccc2OC[C@@H](C)N(C)C[C@@H]1C,45%
16,CO[C@@H]1CN(C)C(=O)c2ccc(NS(C)(=O)=O)cc2OC[C@@H](C)N(C(=O)C2CCCCC2)C[C@H]1C,26.2%
17,CCCC(=O)Nc1ccc2c(c1)OC[C@H](C)N(Cc1ccncc1)C[C@H](C)[C@H](OC)CN(C)C2=O,-9.34%
18,CCS(=O)(=O)Nc1ccc2c(c1)C(=O)N(C)C[C@H](OC)[C@@H](C)CN(C(=O)C1CCC1)[C@H](C)CO2,25.1%
